From PubChem BioAssay AID777 (Sanford-Burnham Center for Chemical Genomics, 2007)
The campaign covered roughly 96,000 compounds. About 19,000 (20%) were called active. Not all results are given here. A number with no mark means an inactive call.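 The calls were made as follows: active = blocking of liver enzyme CYP2C9 beyond about 50% at 5 µM (limit read from the data); inactive = the rest.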

biological target: Cytochrome P450 2C9 (Homo sapiens) (UniProt P11712); test: blockers of cytochrome P450 2C9 activity – biochemical, luminescence, ADME assay, primary screen (AID 777); conditions: CYP2C9 Supersomes, luciferin-H conversion, at 5 µM, active compounds read high
Sequence (P11712 whole entry, looked up): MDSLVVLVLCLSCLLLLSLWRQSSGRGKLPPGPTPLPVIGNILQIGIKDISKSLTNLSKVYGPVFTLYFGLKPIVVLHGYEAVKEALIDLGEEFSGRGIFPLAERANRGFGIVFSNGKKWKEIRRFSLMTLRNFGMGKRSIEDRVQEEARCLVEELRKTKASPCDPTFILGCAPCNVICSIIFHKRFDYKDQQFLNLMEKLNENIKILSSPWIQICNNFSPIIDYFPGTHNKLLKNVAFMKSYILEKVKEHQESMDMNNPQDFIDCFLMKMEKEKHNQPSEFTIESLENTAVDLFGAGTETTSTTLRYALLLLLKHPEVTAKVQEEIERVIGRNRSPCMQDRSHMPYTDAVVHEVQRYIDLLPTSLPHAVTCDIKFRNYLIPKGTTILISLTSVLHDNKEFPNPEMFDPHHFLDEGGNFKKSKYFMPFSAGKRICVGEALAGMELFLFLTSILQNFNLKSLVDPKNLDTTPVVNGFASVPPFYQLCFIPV

Compared with CNC(=O)Nc1cc(C(C)(C)C)no1, CCC(=O)Nc1ccc(C(=O)Nc2cc(C)on2)cc1 is higher in inhibition: 7.8% for the first, 8.5% for the second.

First: CCOC(=O)c1c(N)c(C#N)nn1-c1ccccc1C(=O)OC
Second: CCOC(=O)c1cc2ccccc2nc1C
The inhibition of the first is higher: -2.3% for the first, -27.3% for the second.

First: CN(C(=O)CC(NC(=O)c1ccccc1)(c1ccccc1)c1ccccc1)c1ccccc1
Second: O=C(CN1CCN(C(=O)c2cccc(F)c2)CC1)Nc1ccccc1F
The inhibition of the first is lower: 21.9% for the first, 27.5% for the second.

First: CC(C)CC(=O)N=C1SC2CS(=O)(=O)CC2N1CCc1ccccc1 (stereo not drawn)
Second: CCCCc1nnc(NC(=O)CS(=O)(=O)Cc2ccccc2)s1
The inhibition of the first is lower: 7.8% for the first, 44.7% for the second.

First: CCc1ccc(-c2nnn(Cc3nn[nH]n3)n2)cc1
Second: CC(C)CCNC(=O)CN(C(=O)Cn1nnc(-c2ccc(F)cc2)n1)C1CCCC1
The inhibition of the first is higher: 23.5% for the first, 17.3% for the second.

First: CCNC(=O)N1CCNC(=O)C1CC(=O)Nc1ccc(C(=O)OCC)cc1 (stereo not drawn)
Second: CCC(=O)Nc1ccc(C(=O)Nc2ccc3c(c2)C(=O)N(CC2CCCO2)C3=O)cc1 (stereo not drawn)
The inhibition of the first is lower: 1.1% for the first, 18.8% for the second.

Going from COC(=O)c1ccc(C(=O)OC)c(NC(=S)N2CCCCC2)c1 to Cc1ccc(C(=O)N2CCCCCC2)cc1Br, the inhibition falls from 14% to -23.3%.

Compared with O=C(Nc1ccc2c(c1)CCC2)c1cccc(S(=O)(=O)N2CCN(c3ccc(F)cc3)CC2)c1, CC(=O)Nc1ccc(N2CCOCC2)c(C(=O)Nc2cccc(C)c2)c1 is higher in inhibition: 39.9% for the first, 49.6% for the second.

Compared with C=CCNc1nnc(C)c2ccccc12, Cc1ccccc1Nc1nnc(C)c(=O)[nH]1 is higher in inhibition: -15.2% for the first, 2.7% for the second.

Going from O=C(c1ccccc1)N1CCN(C(=O)N2CCCCC2)CC1 to Cn1c(=NC(=O)CSCC(=O)N2CCCCC2)sc2ccccc21, the inhibition falls from 1.9% to -39.3%.

First: Cc1ccccc1CS(=O)(=O)CC1(O)CCN(C(=O)c2cccc(C(F)(F)F)c2)CC1
Second: O=C(Cc1c(F)cccc1Cl)N1CCN(C(=O)c2ccco2)CC1
The inhibition of the first is lower: 4.9% for the first, 11.7% for the second.

Going from Cc1ccc(S(=O)(=O)N(c2cccc(C)c2)C2CCS(=O)(=O)C2)cc1 (stereo not drawn) to COc1ccc(C(=O)N(Cc2ccc(N(C)C)cc2)C2CCS(=O)(=O)C2)cc1 (stereo not drawn), the inhibition falls from 7.2% to -2.3%.

First: CC(C)C(=O)Nc1ccc2c(c1)oc1ccccc12
Second: COc1cccc(N(CC(=O)Nc2cccc(F)c2)S(C)(=O)=O)c1
The inhibition of the first is lower: 1.8% for the first, 45.4% for the second.

Going from CC1Cc2ccccc2N1C(=O)CSc1nnc(-c2ccc(S(=O)(=O)N3CCCCC3)cc2)o1 (stereo not drawn) to O=C(CN1C(=O)c2ccccc2S1(=O)=O)N1CCc2ccccc21, the inhibition falls from 31.7% to -5.2%.

Compared with COc1ccc(C2=NOC3(CC(=O)N(c4ccc(C)cc4)C3=O)C2)cc1 (stereo not drawn), O=C1CSC(c2cccc(F)c2)N1c1ccc(O)cc1 (stereo not drawn) is higher in inhibition: 12% for the first, 32.7% for the second.

Compared with CCCc1nnc(NC(=O)c2cc(OC)cc(OC)c2)s1, COc1cc(OC)cc(-c2nc3nc(C)c(CCC(=O)NCc4ccco4)c(C)n3n2)c1 is lower in inhibition: 21.7% for the first, 15.8% for the second.

First: COc1ccc(S(=O)(=O)N2CCCC2)c(C)c1C
Second: COc1ccc(S(=O)(=O)N2CCC(C(=O)N3CCOCC3)CC2)cc1OC
The inhibition of the first is lower: -147% for the first, 43.3% for the second.

First: Cc1ccc(NS(=O)(=O)c2c(C)[nH]c(=O)[nH]c2=O)cc1C
Second: Cc1cccc(N(CC(=O)Nc2ccc(-c3nc4ccc(C)cc4s3)cc2)S(C)(=O)=O)c1
The inhibition of the first is lower: 4.6% for the first, 6.7% for the second.

First: CCOc1cc(C(=O)Nc2ncccn2)cc(OCC)c1OCC
Second: CCCCOCCCNC(=O)c1ccccc1OCC
The inhibition of the first is higher: 3.1% for the first, -187% for the second.

First: Nc1nnc(C2CCCC2)s1
Second: Nn1c(SCC(=O)NC2CCCC2)nnc1-c1ccccc1F
The inhibition of the first is lower: 7.5% for the first, 8.6% for the second.

First: CCCSC1=C(C#N)C(c2ccccc2C)C(C(=O)OC)C(=O)N1 (stereo not drawn)
Second: COCCNC(=O)COc1ccccc1C
The inhibition of the first is higher: 33.7% for the first, 4.4% for the second.

First: COc1ccc(NC(=O)c2sccc2SCC#N)cc1
Second: CCCCCNC(=O)Cc1ccc(OC)cc1
The inhibition of the first is lower: 10.4% for the first, 14.9% for the second.

Going from C/C(=N\O)C1(C)N(O)C(C)(C)C(c2ccc(Br)cc2)=[N+]1[O-] (stereo not drawn) to CC1=CC(C)(C)NC(=S)N1c1ccccc1, the inhibition rises from -4.6% to 13.8%.

First: O=c1onc(-c2cccs2)n1Cc1ccccc1
Second: O=C1c2cccnc2C(=O)N1Cc1cccs1
The inhibition of the first is lower: 4.9% for the first, 11.6% for the second.

Compared with Cc1ccc(OCCCC(=O)N2CCOCC2)c(C)c1, CCCn1nnnc1NC(=O)COc1ccc(Cl)cc1C is higher in inhibition: 4% for the first, 46.7% for the second.

First: CSCCC(NC(=O)c1ccco1)C(=O)OCC(=O)Nc1ncc(Cl)c(C)c1Cl (stereo not drawn)
Second: O=C(Nc1nnc(CCOCCOCCc2nnc(NC(=O)c3ccco3)s2)s1)c1ccco1
The inhibition of the first is higher: 24.2% for the first, 19.4% for the second.

Compared with CCc1cc(=O)oc2cc(C)cc(OC(C)C(=O)O)c12 (stereo not drawn), CCOC(=O)c1[nH]c2ccc(C)cc2c1N=C(C)N(C)C is lower in inhibition: -7.1% for the first, -7.9% for the second.

Compared with O=c1[nH]c(CCl)nc2cc(-c3ccc(Cl)cc3)sc12, CNC(=O)c1nnc(Cc2ccc(Cl)cc2)o1 is lower in inhibition: 17.9% for the first, 5% for the second.

Compared with O=C(Nc1sc2c(c1-c1nc3ccccc3[nH]1)CCCC2)C1CC1, O=C(NCc1ccccn1)c1c(O)c2c([nH]c1=O)CCCC2 is lower in inhibition: 40.5% for the first, 15% for the second.

Going from COc1cc(C(=O)N(Cc2ccc(N(C)C)cc2)C2CCS(=O)(=O)C2)cc(OC)c1OC (stereo not drawn) to Cc1ccc(N(CC(=O)Nc2cccc(N(C)S(C)(=O)=O)c2)S(C)(=O)=O)cc1, the inhibition rises from 5.2% to 5.5%.

Going from O=C(Nc1nccs1)c1cc(S(=O)(=O)N2CCOCC2)c(Cl)cc1Cl to COc1ccc(CNC(=O)C2CCC(CNc3c(N4CCOCC4)c(=O)c3=O)CC2)cc1 (stereo not drawn), the inhibition falls from 15.1% to -7.6%.

First: CC(=O)N(CC1CCCO1)C1(C(=O)NC2CCCC2)CCCCC1 (stereo not drawn)
Second: CCc1cccc2c(C=C(C#N)C#N)cn(CC(=O)N3CCCCC3)c12
The inhibition of the first is lower: -7.3% for the first, 0% for the second.

Compared with COC(=O)c1ccc(CSc2nncn2C)cc1, CCOc1ccccc1Nc1nnc(SCc2ccc(C(=O)OC)o2)s1 is lower in inhibition: 21.6% for the first, -73.5% for the second.

Compared with Cc1cc(O)ccc1-c1cnc2ccccc2n1, O=C(CSc1ncn[nH]1)Nc1ccnc2ccccc12 is higher in inhibition: -7.4% for the first, 35.2% for the second.

Going from CNC(=O)CN1C(=O)c2ccccc2S1(=O)=O to COc1ccccc1-c1cc(C(=O)NCCCn2ccnc2)no1, the inhibition falls from -5.9% to -25.8%.

Compared with CCOc1cccc(NC(=O)CC#N)c1, CCCC(=O)Nc1ccc(C(=O)NCCCn2ccnc2)cc1 is higher in inhibition: -19.3% for the first, 42.1% for the second.

Compared with Cc1ccc(/C=N/NC(=O)c2sccc2OCc2ccc(F)cc2)cc1, NS(=O)(=O)c1ccc(CCNC(=O)Nc2ccc(Cl)cc2)cc1 is higher in inhibition: 17.4% for the first, 30.4% for the second.

First: Cc1[nH][nH]c(=O)c1N=Nc1ccccc1
Second: CCc1c(C)nc(N2CCN(Cc3ccccc3)CC2)[nH]c1=O
The inhibition of the first is higher: 25.4% for the first, 10.1% for the second.

First: CCN1CCN(C(=O)/C=C\C(=O)O)CC1
Second: CC1Cc2cc(/C(O)=C3\C(=O)C(=O)N(CCN4CCOCC4)C3c3ccccc3F)ccc2O1 (stereo not drawn)
The inhibition of the first is lower: -4.2% for the first, 0.8% for the second.

Going from CS(=O)(=O)N(CC(=O)Nc1ccc(F)cc1F)c1cccc([N+](=O)[O-])c1 to CC(C)CCNC(=O)C1CCCN(S(=O)(=O)c2ccc(F)cc2)C1 (stereo not drawn), the inhibition falls from 13.3% to -10.8%.

First: CCSc1ncnc2c(C#N)c3n(c12)CCCCC3
Second: O=c1cc(CSc2ccccn2)nc(N2CCN(c3ccccc3)CC2)[nH]1
The inhibition of the first is higher: 17.9% for the first, 3.6% for the second.

Compared with O=C(Nc1cccc2ncccc12)C(Cl)(Cl)Cl, CCOC(=O)c1nc(N)sc1C(=O)OCC is lower in inhibition: 49.6% for the first, 4.2% for the second.

With CCCn1c(SCC(N)=O)nnc1C(C)C the inhibition was -8%.

For Cc1cccc(C(=O)N2CCCN(C(=O)c3cccc(C)c3)CC2)c1, the inhibition was 70.4% (active).
Cc1ccccc1CN1CCN(C(=O)c2cccc(F)c2)CC1 was tested, and the inhibition was 85.6% (active).
With COc1ccc(S(=O)(=O)Nc2ccc(F)cc2)c(C)c1C the inhibition was 66.9% (active).
CC1=C(C(=O)Nc2ccccc2)C(c2cccs2)C(C#N)=C(SCC#N)N1 (stereo not drawn) was tested, and the inhibition was 87.5% (active).
With CCNC(=O)NC(=O)C(C)OC(=O)c1cc(S(=O)(=O)N2CCCCCC2)ccc1OC (stereo not drawn) the inhibition was 98.5% (active).
CCCCc1cc(=O)oc2cc(C)cc(OCc3nn[nH]n3)c12 was tested, and the inhibition was 67.5% (active).
With CCOc1ccc(C(=O)N(Cc2ccc(N(C)C)cc2)C2CCS(=O)(=O)C2)cc1 (stereo not drawn) the inhibition was 65.3% (active).
In the case of COC(=O)c1ccc(CSc2ccc3nnc(-c4ccccc4)n3n2)o1, the inhibition is reported as 96.2% (active).
In the case of O=C1c2ccccc2S(=O)(=O)N1CC(O)Cn1c2ccccc2c2ccccc21 (stereo not drawn), the inhibition is reported as 94.4% (active).
CC(=O)Nc1cccc(Oc2cc(C#N)c(C#N)cc2N2CCOCC2)c1 was tested, and the inhibition was 61.5% (active).
In the case of O=C(NCCCn1ccnc1)Nc1ccc(Cl)cc1Cl, the inhibition is reported as 97.7% (active).
With CCOc1ccccc1C(=O)NCCCn1ccnc1 the inhibition was 65.1% (active).
For CCN(CC)S(=O)(=O)c1ccc(NC(=O)CN(c2cccc(F)c2)S(C)(=O)=O)cc1, the inhibition was 97.6% (active).
COc1cccc(N(CC(=O)Nc2cccc(N(C)S(C)(=O)=O)c2)S(C)(=O)=O)c1 was tested, and the inhibition was 57.7% (active).
With O=C(CSc1n[nH]c(-c2cccnc2)n1)Nc1ccnc2ccccc12 the inhibition was 91.5% (active).
With CCOC(=O)c1sc(C)c2c1NC(C)(c1cccc3ccccc13)NC2=O (stereo not drawn) the inhibition was 100% (active).
For CC(C)CCNC(=O)C(C)N(C(=O)Cn1nnc(-c2ccc(F)cc2)n1)C1CCCC1 (stereo not drawn), the inhibition was 77.2% (active).
With Cc1nnc(SCc2cc(=O)[nH]c(N3CCN(Cc4ccccc4)CC3)n2)s1 the inhibition was 56.4% (active).
